USP2a block – qHTS Assay for Inhibitors of Ubiquitin-specific Protease USP2a Using CHOP2 as the Reporter. Ubiquitin carboxyl-terminal hydrolase 2 (Homo sapiens), O75604. USP2 core, Ub-CHOP2 coupled fluorogenic reporter, 485/531. Potency, µM (series often up to 38.3 µM), inactives show at the highest dose activity change, negative = inhibition, most hits filed as inhibitors. 330,000 tested, 0.01% active;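 note: potency is the fitted concentration of half-maximal effect; plate controls were DMSO wells for no effect and full inhibition by NEM control for full effect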
Target sequence (O75604 whole entry, looked up): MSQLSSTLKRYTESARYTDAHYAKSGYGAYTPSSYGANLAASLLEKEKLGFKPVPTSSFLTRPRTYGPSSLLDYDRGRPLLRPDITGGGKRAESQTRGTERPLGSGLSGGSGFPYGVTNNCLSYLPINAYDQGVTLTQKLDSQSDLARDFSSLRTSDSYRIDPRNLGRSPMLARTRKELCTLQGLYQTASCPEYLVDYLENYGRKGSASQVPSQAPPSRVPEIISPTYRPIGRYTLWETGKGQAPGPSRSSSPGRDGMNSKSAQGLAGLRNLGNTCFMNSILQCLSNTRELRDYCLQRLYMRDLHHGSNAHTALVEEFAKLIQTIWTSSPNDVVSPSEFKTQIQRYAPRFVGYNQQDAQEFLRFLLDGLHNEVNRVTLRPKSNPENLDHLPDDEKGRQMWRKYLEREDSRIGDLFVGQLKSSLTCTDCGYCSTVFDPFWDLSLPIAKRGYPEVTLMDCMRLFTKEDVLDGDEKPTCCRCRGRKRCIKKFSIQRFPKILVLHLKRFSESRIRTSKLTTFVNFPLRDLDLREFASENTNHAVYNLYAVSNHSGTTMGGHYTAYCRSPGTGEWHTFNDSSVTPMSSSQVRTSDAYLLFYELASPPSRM
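Cell-free coupled assay: 10nM USP2 core preincubated 30min RT with compound in Tris-HCl pH 8.0/CaCl2/CHAPS buffer, then 25nM Ub-CHOP2 and 25nM reporter substrate; fluorescence (Ex 485/Em 531) read after 60min RT, normalized to NEM inhibition, concentration-response curves fitted.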
VDR inhibitor – Inhibitors of the vitamin D receptor (VDR): qHTS | VDR-SRC2-3 peptide fluorescence polarization, 2 h | Vitamin D3 receptor (Homo sapiens), P11473 | 400,000 tested, 0.93% active | AID 504847, 2011 | Potency, µM, for inactives: max response, negative = inhibition, usual class: inhibitors; note: potency is the fitted concentration of half-maximal effect
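Measured by FP: displacement of SRC2-3 coactivator peptide from VDR by library compounds, following a two-hour ambient incubation.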
USP1-UAF1 inh – Inhibitors of USP1/UAF1: Primary Screen; Ubiquitin carboxyl-terminal hydrolase 1 (Homo sapiens), O94782; recombinant USP1/UAF1, Ub-Rhodamine cleavage fluorescence; Potency, µM (top dose mostly 57.1 µM), inactives show at the top dose activity change, negative = inhibition, usual class: inhibitors; 390,000 tested, 0.23% active; note: potency is the fitted concentration of half-maximal effect; nearly all actives have a fitted effect of over 60% in size
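1 nM enzyme complex + cpd, 15 min RT; start with Ub-Rho 150nM final; kinetic fluorescence ex 480/em 540, 6 reads q60 s. Buffer 50mM HEPES pH 7.8, 0.5mM EDTA, 0.1 mg/ml BSA, 1mM TCEP, 0.01% Tween-20.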
PLK1 PBD inh – qHTS for Inhibitors of PLK1-PDB (polo-like kinase 1 - polo-box domain): Primary Screen; Plk1 PBD binding of FITC phosphopeptide, fluorescence polarization; Potency, µM, without a hit: max response, negative = inhibition, usual class: inhibitors; Serine/threonine-protein kinase PLK1 (Homo sapiens), P53350; 360,000 tested, 2.8% active; note: potency is the fitted concentration of half-maximal effect; series mostly up to about 57 µM; nearly all actives have a fitted effect of over 65% in size
Coupling enz – qHTS Assay for Inhibitors of Fructose-1,6-bisphosphate Aldolase from Giardia Lamblia: Coupling assay counterscreen; coupling enzyme system counterscreen, AmpLite Red fluorescence; activity change, negative = inhibition, % at 58.2 µM, hits read low; 290,000 tested, 0.67% active; in the data active = activity change below about -30%
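Compounds tested against the coupling enzymes alone at 57.5 uM final; readout was AmpLite Red fluorescence (525/598 nm) after 20 min at RT.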
GALK inh – qHTS Assay for Inhibitors of Human Galactokinase (GALK); P51570; Purified GALK, Kinase-Glo residual ATP luminescence; Potency, µM (top dose mostly 57.5 µM), for inactives: at the highest dose activity change, negative = inhibition, hits mostly inhibitors; 270,000 tested, 0.007% active; AID 1868, 2009; note: potency is the fitted concentration of half-maximal effect
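The enzyme phosphorylates galactose (100 uM) using ATP (35 uM); inhibition is detected as higher residual ATP, quantified by bioluminescence after 1 h reaction at room temperature, pH 8.0.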
* marks the source's active call; other numbers are inactive results; ? = inconclusive; · = not tested or not shown. The list is not random: actives were taken first. Their share in the collection is about 3.2%. Unless noted, calls come from the whole dose curve; as a rule, active = well fitted curve in the direction sought with a large enough effect; inconclusive = small, poorly fitted or top-dose-only effect, or another doubt; inactive = no such curve, though single readings can be large; an effect the other way counts as inactive or inconclusive. Unless noted, % is set by controls: 0 for no effect and ±100 for the full control effect.

SMILES | USP2a block | VDR inhibitor | USP1-UAF1 inh | PLK1 PBD inh | Coupling enz | GALK inh
CC1CN(C(=O)c2cc3cc(Cl)cc(Cl)c3oc2=O)CC(C)O1 (stereo unspecified) | 0% | 2% | -18% | 21µM* | 1 | 1%
CCOC(=O)C1CCN(S(=O)(=O)c2ccc3c(c2)CCN3C(C)=O)CC1 | 0% | -10% | -18% | -3% | -1 | -1%
O=C(CN(C(=O)c1ccccc1)C(=O)c1ccccc1)OCc1ccccc1 | · | -14% | -22% | 0% | · | ·
CCOC(=O)c1ccc(-n2c(C)ccc2C)cc1 | -10% | -5% | -9% | 0% | 3 | 0%
COc1cc(/C=N/Nc2nc(=O)[nH]nc2C)cc(OC)c1O | 0% | 12% | -26% | 21µM* | 4 | 8%
Cc1oc2cc(O)ccc2c(=O)c1Oc1ccccc1 | 1% | -10% | -17% | 3µM* | 8 | 6%
O=C(O)CCCCCN1C(=O)/C(=C/c2cn(-c3ccccc3)nc2-c2cccs2)SC1=S | · | -4% | ? | 27µM* | · | ·
Oc1ccc(/C=N/n2c(COc3ccccc3)n[nH]c2=S)cc1O | -2% | -18% | -9% | 21µM* | -2 | 0%
O=C(Nc1ccccc1)Nc1ncc([N+](=O)[O-])s1 | -1% | -6% | -21% | ? | -3 | 0%
Cc1cn([C@H]2C[C@H](O)[C@@H](CNCc3cccn3-c3ccncc3)O2)c(=O)[nH]c1=O | · | · | -15% | 1.1µM* | · | ·
C[C@H]1CCC[C@]2(C)C[C@H]3OC(=O)C(CN4CCCCCC4)[C@H]3C=C12 (stereo partly specified) | 4% | -6% | -17% | -3% | 1 | ·
COc1ccnc(Oc2ccc(F)cc2)c1C(=O)N/C=N/OCc1ccc(Cl)cc1Cl | 0% | -9% | -13% | -10% | 1 | -1%
O=C(CCCCn1c(=O)[nH]c2ccsc2c1=O)NCc1ccc2c(c1)OCO2 | 1% | 6% | -17% | -6% | 8 | 0%
O=C(/C=C/c1cccc([N+](=O)[O-])c1)c1ccc([N+](=O)[O-])o1 | · | 2.8µM* | ? | 5.3µM* | · | ·
CC(C(Sc1ccccc1N)c1ccccc1)[N+](=O)[O-] (stereo unspecified) | -1% | 18µM* | -19% | 1.9µM* | -1 | 2%
CC1CCC2(CC1)NC(=O)N(CC(=O)N1CC(C)CC(C)C1)C2=O (stereo unspecified) | 2% | -14% | -6% | -9% | · | ·
CCc1ccccc1NC(=O)CNC(=O)CNC(=O)C1CCCCC1 | 4% | -11% | -3% | -9% | · | ·
COc1cccc(C(O)c2nc(-c3cccc(C(C)C)c3)cs2)c1 (stereo unspecified) | · | · | · | 0% | · | ·
COc1ccccc1NS(=O)(=O)c1cc(NC(=O)C2CCCC2)ccc1N1CCOCC1 | 3% | ? | -14% | 15µM* | 0 | 12%
O=C(Nc1cccc(N2C(=O)C=CC2=O)c1)c1cccs1 | -12% | · | · | · | · | ·
CCOc1ccc(OCCSc2nc(C)cc(=O)[nH]2)cc1 | 4% | -25% | -10% | 3.4µM* | 5 | 1%
CCN(c1ccccc1)C1SC(=O)N(c2ccccc2)C1=O (stereo unspecified) | · | -2% | · | · | · | ·
CC(C)(C)NC(=O)C(c1ccncc1)N(C(=O)Cn1nnc(-c2ccc(F)cc2)n1)c1ccccc1 (stereo unspecified) | -2% | ? | -10% | 27µM* | -9 | 0%
N=C(N)c1ccc(N)cc1 | 0% | -7% | -17% | -15% | · | ·
O=C(/C=C/c1ccccc1)c1ccc(NC2=NCCCS2)cc1 | 1% | ? | -23% | -8% | 2 | 0%
SMILES | USP2a block | VDR inhibitor | USP1-UAF1 inh | PLK1 PBD inh | Coupling enz | GALK inh
Cc1ccc(C)c(OCC(=O)Nc2cc(C)on2)c1 | 1% | 3% | 4% | -5% | 2 | -3%
CS(=O)(=O)C1=NSC2=NC(=O)/C(=C\c3ccc(OC(=O)c4ccco4)c(Br)c3)C(=N)N21 | 1% | ? | ? | 24µM* | 10 | -28%
N#Cc1c(-c2ccc(Cl)cc2)cc(-c2cccs2)nc1SCC(=O)O | 4% | ? | -26% | 17µM* | 15 | -3%
O=C(Oc1ccc(N(Cc2cccs2)C2=NS(=O)(=O)c3ccccc32)cc1)c1ccccc1Cl | 3% | ? | -28% | 2.7µM* | 1 | 0%
CCCCOC(=O)Nc1nc(CC(=O)OCC)cs1 | -1% | 1% | -1% | -10% | -1 | -2%
CC(C)C(NS(=O)(=O)c1ccc2c(c1)OCCCO2)C(=O)O (stereo unspecified) | 3% | 45µM* | 1% | 24µM* | 5 | -2%
O=C(CCN1CCCC1)c1cccs1 | -1% | ? | -18% | 11µM* | 5 | -2%
Cc1nc(C)c(C(=O)N(c2ccc(F)cc2)C(C(=O)NCC2CCCO2)c2ccccc2)s1 (stereo unspecified) | 3% | ? | -15% | ? | 0 | -1%
c1cncc(CNc2nc(-c3cccnc3)nc3ccccc23)c1 | 1% | -11% | -15% | -2% | 3 | 1%
O=C(COc1ccc(Cl)cc1Cl)NC(=S)N1CCCc2ccccc21 | 6% | 18% | -22% | 27µM* | 0 | -2%
COc1ccc(CNC(=O)CCCSc2ccccc2)cc1 | 0% | 2% | -16% | 1% | 0 | -3%
Cn1c(N2CCN(C(=O)Nc3ccc(C(F)(F)F)cc3)CC2)nc2ccccc21 | 0% | ? | -3% | 11µM* | 1 | -2%
CCOc1cccc(CNn2cnnc2)c1OCc1ccccc1Cl | 5% | -10% | -2% | -15% | -2 | -1%
CCCc1c(-c2cccc(F)c2)ncn1Cc1ccccc1OC | · | · | · | -6% | · | ·
COc1cc2oc(=O)c3c4c(cc5ccc(c1CCN(C)C)c2c53)OCO4 | · | 40µM* | · | · | -15 | ·
CC1(CC(=O)Nc2ccccc2)NC(=S)N(c2ccccc2)N1 (stereo unspecified) | -1% | -7% | -1% | 27µM* | 0 | 6%
